Source: PubChem BioAssay
Calls of active or inactive are those of the source.

Experiment: JC-1 mitochondrial signal, unstimulated MM1S myeloma – cell-based, JC-1 fluorescence, 24 h, 100 nL compound, profiling panel (AID 1170)
Settings: MM1S mitochondrial potential, higher = more signal
Also: test concentration not given here.

Structure (SMILES) | z-score
O=C1O[C@H](c2ccccc2)[C@H](c2ccccc2)N2[C@H]1[C@@H](C(=O)N1CCN(c3ncccn3)CC1)[C@]1(C(=O)Nc3ccc(C#CC4=CCCCC4)cc31)[C@H]2c1ccc(O)cc1 | -0.75
O=C1OCCC/C=C\[C@H]2OC34C=CCN(c5ccc6ccccc6c5)C(=O)[C@H]3N(CCCCCCO)C(=O)[C@@H]4C12 (stereo not given in full) | -0.257
C#CCN(CC=C(C)C)[C@H](CO)c1ccccc1 | 0.471
C=C(CCCC)C(=O)CC[C@H](OC(C)=O)c1cccc(OCCO)c1 | -0.964
COCCOC(=O)N1C(=O)[C@@]2(c3cc(C#Cc4ccc(OC)cc4)ccc31)[C@H](C(N)=O)[C@H]1C(=O)O[C@H](c3ccccc3)[C@H](c3ccccc3)N1[C@@H]2c1ccccc1OCCO | -1.38
COc1ccc(C(=O)Nc2cccc(CN3C(=O)[C@]4(O[C@H](CCO)[C@@H]([Si](C)(C)c5ccc(OC)cc5)[C@@H]4C)c4ccccc43)c2)cc1 | -1.96
Cc1ccc(S[C@]2(C(=O)NCC(F)(F)F)CC(=O)N(C(C)C)[C@@H]2c2ccc(CO)cc2I)cc1 | -1.12
COC(=O)[C@@]1(Cc2ccc(OC)cc2)[C@H]2c3cc(C(=O)N(C)C)n(CCN4CNCC4=O)c3C[C@H]2CN1C(=O)c1ccccc1 | -1.28
COCCOC(=O)N1C(=O)[C@@]2(c3cc(C#CCNC(N)=O)ccc31)[C@H](C(=O)NC[C@H](O)c1ccccc1)[C@H]1C(=O)O[C@H](c3ccccc3)[C@H](c3ccccc3)N1[C@@H]2c1ccccc1OCCO | -1.04
CC(C)(C)OC(=O)CC[C@]1(C(=O)O)N=C(c2ccc(OCCCO)cc2)O[C@H]1c1ccccc1N=[N+]=[N-] | -0.589
O=C1C2C=CC(C(O)C(c3ccccc3)c3ccccc3)N(n3cnnc3)C2C(=O)N1Cc1ccccc1 (stereo not given) | 0.153

Experiment: resazurin metabolic signal in A549 cells – cell-based, resazurin fluorescence, 24 h, PK04 Diversity Set, profiling panel (AID 1171)
Settings: A549 viability, higher = more signal, called active from +8 up or from −8 down

Structure (SMILES) | z-score
C=C(COC)/C(=C/C[C@@H](OC(C)=O)c1ccc(CO)o1)c1cnc2ccccc2c1 | -0.874 (inactive)
COc1ccc(C#Cc2ccc3c(c2)[C@]2(C(=O)N3)[C@H](c3ccccc3OCCO)N3[C@H](c4ccccc4)[C@H](c4ccccc4)OC(=O)[C@H]3[C@@H]2C(=O)O)cc1 | 0.206 (inactive)
COc1ccc([Si](C)(C)[C@@H]2[C@@H](CC(=O)N3Cc4ccccc4C[C@H]3CO)O[C@]3(C(=O)N(C)c4c(Br)cc(C)cc43)[C@H]2C)cc1 | -1.18 (inactive)
C=C(CCCC)C(=O)CC[C@@H](OC(=O)c1cccnc1)c1ccc(CO)o1 | -0.192 (inactive)
Cc1ccc(S[C@]2(C(=O)NCC(C)C)CC(=O)N(Cc3cc(C(F)(F)F)cc(C(F)(F)F)c3)[C@@H]2c2ccc(CO)cc2I)cc1 | -0.227 (inactive)
CO[C@H]1O[C@H](CO)[C@@H](OC(=O)Nc2ccc(Br)cc2)[C@H](OC(=O)c2cc3ccccc3[nH]2)[C@H]1OC(=O)c1cc2ccccc2[nH]1 | -5.8 (inactive)
CCc1oc(CC[C@@H](CO)NC(=O)NCCn2cc(C3(O)CCCCC3)nn2)c(C(=O)OC)c1C(=O)OC | -0.892 (inactive)
COc1ccc(C(=O)Nc2ccc(CN3C(=O)[C@@]4(O[C@@H](CCn5cc([C@H](O)c6ccccc6)nn5)[C@H]([Si](C)(C)c5ccc(OC)cc5)[C@H]4C)c4ccccc43)cc2)cc1 | -1.15 (inactive)
Cc1ccc(C(C)CC(O)C2C=CC3C(=O)N(c4ccccc4)C(=O)C3N2Nc2ccc([N+](=O)[O-])cc2)o1 (stereo not given) | 0.35 (inactive)
COCCCNC(=O)[C@@]1(Cc2ccccc2N=[N+]=[N-])N=C(c2ccc(OCCCO)cc2)O[C@H]1c1ccccc1N=[N+]=[N-] | -1.76 (inactive)
COCCOC(=O)N1C(=O)[C@@]2(c3cc(C#Cc4ccc(OC)cc4)ccc31)[C@H](c1ccccc1OCCO)N1[C@H](c3ccccc3)[C@H](c3ccccc3)OC(=O)[C@H]1[C@@H]2C(=O)N1CCN(c2ncccn2)CC1 | -0.692 (inactive)
COc1cc2c(cc1OC)CN(C(=O)[C@H]1[C@@H]3C(=O)O[C@@H](c4ccccc4)[C@@H](c4ccccc4)N3[C@@H](c3ccc(O)cc3)[C@]13C(=O)Nc1ccc(C#CC4=CCCCC4)cc13)CC2 | -0.435 (inactive)
CCCCc1cn(C[C@H](Cc2ccccc2)NC(=O)N[C@H](CO)CCc2oc(C(C)=O)c(C(=O)OC)c2C(=O)OC)nn1 | -0.571 (inactive)
CN(C)C(=O)[C@]1(Cc2ccccc2N=[N+]=[N-])N=C(c2ccc(OCCCO)cc2)O[C@@H]1c1ccccc1 | -0.32 (inactive)
